Measured values reported in PubChem BioAssay (NCI).
Compounds without any hit were thinned out: in the full panel of roughly 83,000, 20% have a hit.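 Note: values are percent growth. 100 is the growth of untreated cells, values between 100 and 0 indicate rising inhibition; between -100 and 0 indicates cell death.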 Unmarked numbers belong to inactive results. The source made the active and inactive calls. The calls were made as follows: active = growth percent below 10; inactive = the rest.

Columns and labels:
Experiment in all cases: NCI-60 one-dose screen, 48 h (100 = growth as untreated, 0 = no growth, -100 = all killed)
Settings in all cases: 10 µM
[1] = system: K-562 leukemia
[2] = system: MALME-3M melanoma
[3] = system: MDA-MB-231 breast
[4] = system: RXF 393 renal
[5] = system: SF-268 CNS
[6] = system: SF-295 CNS
[7] = system: SF-539 CNS
[8] = system: UACC-257 melanoma
[9] = system: M14 melanoma
[10] = system: HCT-15 colon
[11] = system: HT29 colon
[12] = system: SNB-75 CNS
[13] = system: SNB-19 CNS
[14] = system: U251 CNS
[15] = system: PC-3 prostate
[16] = system: SK-MEL-5 melanoma
[17] = system: UACC-62 melanoma
[18] = system: LOX IMVI melanoma
[19] = system: SK-MEL-28 melanoma
[20] = system: SK-MEL-2 melanoma

| Compound | growth [1] | growth [2] | growth [3] | growth [4] | growth [5] | growth [6] | growth [7] | growth [8] | growth [9] | growth [10] | growth [11] | growth [12] | growth [13] | growth [14] | growth [15] | growth [16] | growth [17] | growth [18] | growth [19] | growth [20] |
| --- | --- | --- | --- | --- | --- | --- | --- | --- | --- | --- | --- | --- | --- | --- | --- | --- | --- | --- | --- | --- |
| CSc1nc(=O)n(Cc2ccc(Cl)cc2)c(=O)[nH]1 | 96.1% | 105% | 104% | 115% | 102% | 146% | 101% | 102% | 106% | 103% | 109% | 74.6% | 108% | 94.6% | 101% | 110% | 112% | 96.8% | 107% | 116% |
| O=S(=O)(Nc1ccccn1)c1ccc(N=Nc2ccc(O)c3ncccc23)cc1 | 6.51% (active) | -19.8% (active) | -2.1% (active) | 27.1% | 25% | 6.2% (active) | 10.8% | -23.5% (active) | 11.8% | 14.5% | 79.5% | -6.04% (active) | 12% | 0.16% (active) | -5.46% (active) | -4.96% (active) | -4.64% (active) | 13.7% | 33.9% | -30.1% (active) |
| COc1ccc(-c2cc(-c3cccc(NS(C)(=O)=O)c3)nc(N)c2C#N)cc1 | 14.3% | 2.95% (active) | 30.4% | 16.3% | 29.9% | 0.458% (active) | 5.27% (active) | 79.1% | 6.36% (active) | 30.5% | 8.45% (active) | -6.31% (active) | 42.1% | 28.5% | 9.4% (active) | 13.6% | 39.9% | 44.8% | 66% | 49.8% |
| COc1cc(OC)cc(-c2cncn2-c2ccc(-c3nc4cc(OC)cc(OC)c4s3)cc2)c1 | 19.2% | 48% | 66.5% | 58.1% | 68.5% | -22% (active) | 62.6% | 82.4% | 38.8% | 48.4% | 36.4% | 60.9% | 63.6% | 40.8% | 34.1% | 39.5% | 58.8% | 51.4% | 82.7% | 81.1% |
| c1ccc2c(-c3nc(N4CCOCC4)c4c5c(sc4n3)CCCCCC5)cccc2c1 | 115% | 97% | 96.7% | 95.9% | 102% | 98.1% | 98.9% | 110% | 110% | 100% | 101% | 85.2% | 104% | 91% | 95% | 94% | 96.6% | 105% | 105% | 104% |
| Cn1c(N)c(N=Nc2ccc(S(=O)(=O)Nc3nccs3)cc2)c(=O)n(C)c1=O | 90.2% | 86.8% | 111% | 130% | 103% | 91% | 98.3% | 95.6% | 101% | 110% | 107% | 94.1% | 104% | 99.2% | 90.5% | 104% | 106% | 89.4% | 112% | 92.4% |
| O=C(C[P+](c1ccccc1)(c1ccccc1)c1ccccc1)C[P+](c1ccccc1)(c1ccccc1)c1ccccc1 | -34.2% (active) | -86.5% (active) | -71.3% (active) | -70.2% (active) | -86.3% (active) | -72.4% (active) | -98.2% (active) | -82.3% (active) | -75.4% (active) | -77.6% (active) | -77.3% (active) | -22.6% (active) | 20.3% | -91.8% (active) | -77.7% (active) | -88.9% (active) | -79.6% (active) | -87.2% (active) | -42% (active) | -79.8% (active) |
| CCCCOC(=O)Oc1ccc(C(=O)Oc2ccc(OCC)cc2)cc1 | 109% | 109% | 97.9% | 102% | 95.5% | 109% | 86.2% | 99.5% | 96.7% | 102% | 108% | 111% | 102% | 88.9% | 93.2% | 102% | 104% | 96.3% | 109% | 112% |
| COC(=O)C1=NNC(=S)N(c2cc(C)[nH]n2)C(=O)C1 | 93.7% | 93.2% | 110% | 111% | 102% | 96.3% | 102% | 100% | 102% | 102% | 113% | 93.9% | 98% | 101% | 99.1% | 101% | 103% | 95.9% | 114% | 100% |
| CCOC1(OCC)OC(c2ccccc2)=C(C#N)C(/C=C\c2ccccc2)C1(OCC)OCC (stereo not given) | 73.3% | 73.7% | 85.1% | 60.1% | 79.8% | 94.1% | 100% | 81% | 78% | 81.7% | 69.6% | 86.6% | 89.8% | 77.4% | 54.9% | 95.5% | 80.1% | 79% | 99.8% | 95.3% |
| CC(C)(C)c1cc(Br)cc(C(C)(C)C)c1O | 101% | 103% | 116% | 101% | 113% | 97.8% | 104% | 104% | 115% | 105% | 113% | 95.7% | 104% | 99.8% | 94.4% | 102% | 99.3% | 99.1% | 112% | 118% |
| CN(C)c1ccc(N=C2C=CC(=O)c3ccccc32)cc1 | 69.8% | -11.2% (active) | 59.5% | 81.2% | 73.9% | 60.5% | 88.7% | 65.3% | -18.2% (active) | 53.5% | 61.4% | 84.7% | 70.7% | 87.5% | 65.2% | -56.1% (active) | 22.5% | 40.9% | 73.6% | 64.9% |
| O=C1/C(=C\c2ccc(F)cc2)CN(C(=O)c2ccccc2)C/C1=C\c1ccc(F)cc1 | 4.01% (active) | 8.3% (active) | -25.9% (active) | 26.6% | 26% | -3.21% (active) | 69.2% | 36.5% | 4.22% (active) | 1.64% (active) | -50.9% (active) | 48.1% | 61.3% | -25% (active) | 22.1% | 34.3% | 4.27% (active) | -55.9% (active) | 34.8% | 54.8% |
| O=C(O)c1ccc(P(=O)(O)O)c([N+](=O)[O-])c1 | 107% | 97.7% | 108% | 105% | 110% | 99.2% | 104% | 92.2% | 114% | 102% | 101% | 87.1% | 107% | 95.1% | 97.7% | 95.3% | 108% | 102% | 110% | 117% |
| O=c1[nH]c(-c2ccc(Cl)cc2)nc2sc3c(c12)CCCC3 | 69.5% | 108% | 97.8% | 89.1% | 50.7% | 32.9% | 72.1% | 103% | 68.2% | 81.1% | 106% | 57.9% | 76.6% | 54.3% | 93.2% | 75.9% | 55.8% | 48.9% | 107% | 102% |
